# CF NFkB inh: inhibitors of PAF-induced NF-kB signaling, primary screen, cell-based, GFP fluorescence, uHTS; KKLEB NF-kB-GFP reporter, GFP fluorescence overnight; inhibition, % at 5 µM; 360,000 compounds, 0.86% hits; AID 588850, 2011;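 active = at least 50% inhibition at 5 µM, scaled per plate between neutral and stimulator controls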;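 also: PAF is a Pseudomonas aeruginosa culture filtrate used as stimulus; plate controls were PAF-stimulated DMSO wells for no effect and unstimulated DMSO wells for full effect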
# ABHD5 PLIN5 PPI: ABHD5-PLIN5 interaction inhibitors, primary screen, cell lysate, split luciferase complementation, luminescence. Perilipin-5 (Homo sapiens) + 1-acylglycerol-3-phosphate O-acyltransferase ABHD5 (Homo …. Split G. princeps luciferase complementation, 4 h. inhibition, % at 4 µM. 360,000 compounds, 0.78% hits;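 active = inhibition above the mean inhibition across every tested compound plus 3 SD, cut at about 22% in these data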;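 also: 0% = DMSO only wells and the 100% control is not disclosed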
# KKLEB cytotox: cytotoxicity in KKLEB CF airway cells, primary screen, cytotoxicity control for CF NF-kB inhibitor project, cell-based, uHTS, fluorescence assay plates; 360,000 compounds, 0.36% hits; KKLEB CF airway cells viability, ATPlite luminescence, overnight; active compounds read low; cells stimulated with P. aeruginosa culture filtrate; AID 602141, 2011; activity change (cytotoxicity), % at 5 µM;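 active = corrected activity change at or below -50% at 5 µM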
# HIF-2a inh: HIF-2a reporter inhibitors, primary screen, luminescence, 786-0 RCC cells; 786-0 RCC cells HIF-2a reporter, luciferase luminescence, overnight; 360,000 compounds, 0.72% hits; inhibition, % at 18.8 µM;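 active = inhibition of the luminescence signal of 40% or more relative to plate controls, in a single-dose primary screen at 18.75 µM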
# Peg3 promoter: Peg3 promoter-driven luciferase inhibitors, primary screen, cell-based, HeLa, luciferase luminescence. 360,000 compounds, 1.7% hits. inhibition, % at 20 µM. HeLa PEG-Prom luciferase reporter, overnight;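 active = inhibition of at least 50% at 20 µM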
# TRPM1 prom inh: inhibitors of MITF-dependent TRPM1 promoter reporter, primary screen, cell-based, SK-MEL-5, single point, luciferase; AID 488899, 2010; SK-MEL-5 TRPM1 promoter luciferase, 24 h; inhibition, % at 12.5 µM; 330,000 compounds, 0.83% hits;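 active = mean inhibition across replicates of 60% or more, whatever share of single replicates reaches that level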
# * = called active by the depositor; . = no result given. This is a sample that favours compounds with a hit; in the whole collection about 3.1% have one here.
SMILES,CF NFkB inh,ABHD5 PLIN5 PPI,KKLEB cytotox,HIF-2a inh,Peg3 promoter,TRPM1 prom inh
CC(C)(C)c1ccc(OCC(=O)NNC(=S)NC(=O)c2ccco2)c(Br)c1,58*,-5,-78*,5,27,20
Oc1ccc(C[C@@H]2CNC(=S)N2CCc2cc(C(F)(F)F)cc(C(F)(F)F)c2)cc1,5,-7,-1,12,-15,2
CCOc1ccc(NC(=O)CC2S/C(=N/N=C3CCCCCC3)NC2=O)cc1 (centres undefined),-22,-1,9,9,12,-6
Cc1ccc(-n2c(C)cc(C(=O)COC(=O)C3=NNC(=O)CC3)c2C)cc1,9,4,-2,50*,-1,9
CCN(CC)C(=O)c1ccc2c(c1)nnn2C,3,0,-3,9,-6,-7
O=C(/C=C/c1ccccc1Cl)Nc1ccccc1,1,5,-17,-181,-173,-26
O=C(Cn1ccc2ccccc2c1=O)NCCC(=O)N1CCN(c2cccc(Cl)c2)CC1,-8,5,5,18,-3,6
COc1cc2sc3ccc(-c4ccc(CN5CCOCC5)cc4)cc3c(=O)c2cc1OC,-233,3,-20,-184,99*,2
O=C(Nc1ccc([N+](=O)[O-])cc1)Nc1ccc(N2CCOCC2)c2nonc12,10,-4,-20,-32,62*,-5
CN(C)CCCNC(=O)C[C@H]1C[C@H](C(=O)N2CCCCC2)[C@@]2(CCc3ccccc3)c3[nH]c4cc(-c5ccco5)ccc4c3CCN2C1=O,31,22*,-35,-15,95*,92*
CCN(Cc1ccccc1)C(=O)c1nn(-c2ccc(OC)cc2)c(=O)c2c1c1ccccc1n2C,11,1,-6,20,68*,2
COc1ccc2c(c1)-c1c(sn(-c3ccccc3)c1=S)C(C)(C)N2,3,-6,2,28,18,16
CC1(C(=O)NS(=O)(=O)c2ccccc2Cl)CCN1C(=O)C1(c2ccc(Cl)cc2)CC1 (centres undefined),0,1,-12,-4,-22,.
O=C(Nc1ccc(Cl)c(Cl)c1)Nc1ccc(N2CCCC2)c(S(=O)(=O)Nc2ccccc2Cl)c1,62*,-8,-54*,-21,58*,73*
c1ccc(CNCCCNCCCCNCCCNCc2ccccc2)cc1,11,-3,8,28,110*,-3
CCCOc1ccc(/C=N/Nc2cc(N3CCOCC3)ncn2)c(O)c1,54*,2,-42,18,45,24
Cc1ccc(NC(=O)c2cnccn2)c(C)c1,10,0,1,-88,-49,-24
COc1ccc(CNC(=O)c2c(N)n(CCCN3CCOCC3)c3nc4ccccc4nc23)cc1,-20,11,-6,-12,70*,-3
Cc1cccc(NC(=O)CSc2cc(C(=O)c3nccn3C)c3ccccc3n2)c1,40,-4,-54*,-11,19,13
COC(=O)/C=C1\S/C(=N/N=C/c2ccccc2)NC1=O,3,-1,3,-46,-30,7
O=C(Nc1nc2ccc(F)cc2s1)C1=COCCO1,-40,-5,3,18,-29,19
CC(C)(C)c1ccc(CC(=O)N2CCC2(C)C(=O)Nc2cccc3c2CCCC3)cc1 (centres undefined),5,-18,-18,21,27,.
O=C(Nc1ccc2c(c1)OCCO2)c1ccc(NC(=O)C2CCCO2)cc1 (centres undefined),14,3,-6,58*,-66,10
O=C(/C=C/c1ccccc1Cl)Nc1cccc(O)c1,-50,-3,7,-190,-241,-39
CCc1ccc2c(c1)C1(C(=O)N2)N2CCCC2C(C(=O)c2ccc3ccccc3c2)C12C(=O)Nc1ccccc12 (centres undefined),2,6,-24,-145,104*,4
Cc1ccc(-c2csc3nc(C)n(N)c(=O)c23)o1,2,5,15,-265,-195,-39
